# Data taken from PubChem BioAssay (NCATS).
# Values joined by “and” are separate entries in the source; they are usually repeats but may differ in a detail not shown here. Equal entries are not always repeated.
# Test: qHTS profiling for inhibitors of Plasmodium falciparum (DD2) proliferation (AID 743323)
# Conditions: lower = more inhibition; at 28.7 µM (top of the series) unless noted
# Summary of the method: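 SYBR Green fluorescence (ex 485, em 535 nm) of lysed cultures gives parasite DNA content; wells normalized to artemisinin (0.29 uM) and DMSO controls. Infected red cells: 0.3% parasitemia, 2.5% hematocrit, 72 h, 37 C.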
row,SMILES,"activity, percent of control"
1,COc1nc(-c2ccc3c(c2)OCO3)n(-c2ccc(NC(=O)CSc3ccccc3)cc2)n1,95.9%
2,CCC(=O)N[C@H]1CC[C@H](C(=O)N(C)c2ccc(-c3nc4ccccc4o3)cc2)C1,55.3%
3,Nc1nccc(-c2ccc3noc(-c4ccc(Cl)cc4)c3c2)n1,76.1%
4,CN(C)c1ccc(Nc2nc(N)n(C(=O)c3c(F)cccc3F)n2)cc1,8.82%
5,C[C@@H]1CN(Cc2ccc(F)cc2)[C@@H](C)CN1C(=O)c1cc2c(C(=O)C(=O)N(C)C)cn(C)c2cc1Cl,79.8%
6,CCOC(=O)C1=C[C@@]2(CC)CCCN3CCc4c(n1c1ccccc41)[C@H]32,56.5% [at 18.4 µM]

# Test: qHTS profiling for inhibitors of Plasmodium falciparum (HB3) proliferation (AID 743324);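 further: 100% = DMSO vehicle wells and 0% = artemisinin-treated control wells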
# Conditions: Plasmodium falciparum HB3 blood-stage proliferation; at 28.7 µM (top of the series) unless noted
# Summary of the method: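 SYBR Green fluorescence (485 ex/535 em) of lysed cultures, incubated overnight at room temperature in the dark, quantifies parasite DNA. Infected erythrocytes at 0.3% parasitemia and 2.5% hematocrit were exposed 72 h; values normalized to DMSO and 0.29 uM artemisinin controls.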
row,SMILES,"remaining proliferation (% of control), lower = more inhibition"
1,Cc1ccc(NC(=O)c2cccc(C(C)(C)C#N)c2)cc1Nc1ccc2ncn(C)c(=O)c2c1,7.17%
2,O=c1ncn2nc(Sc3ccc(F)cc3F)ccc2c1-c1c(Cl)cccc1Cl,23.8%
3,Cn1cc(-c2ccc3nnc(C(F)(F)c4ccc5ncccc5c4)n3n2)cn1,17.3%
4,COCC(=O)NCC=Cc1ccc2ncnc(Nc3ccc(Oc4ccc(C)nc4)c(C)c3)c2c1,7.14%
5,O=C(O)[C@@H](c1ccc(OCc2ccc3ccccc3n2)cc1)C1CCCC1,106%
6,O=C(OCC#CCSc1nnc(-c2ccc3ccccc3c2)o1)c1cc2ccccc2s1,125%
7,CCc1ccc(CCOc2ccc(CC3SC(=O)NC3=O)cc2)nc1 (configuration not stated),66.4%
8,COc1ccc2nc(S(=O)Cc3ncc(C)c(OC)c3C)[nH]c2c1 (configuration not stated),79.1% and 76.7%
9,CCC(C)N(C)C(=O)c1cc2ccccc2c(-c2ccccc2Cl)n1 (configuration not stated),42%
10,O=C(Nc1ccc(F)c(C(F)(F)F)c1)Nc1nnc(-c2ccncc2)s1,67.6%
11,COc1ccc2c3n(c(=NC(=O)c4cccnc4)nc2c1OC)CCN3,1.47%
12,O=C(Nc1cccnc1)N1CCC(Cc2cccc(Oc3ccc(C(F)(F)F)cn3)c2)CC1,4.06%
13,CCN(CCCO)CCCOc1ccc2c(Nc3cc(CC(=O)Nc4cccc(F)c4)[nH]n3)ncnc2c1,0.759%
14,CCN(CC)CCCC(C)Nc1ccnc2cc(Cl)ccc12 (configuration not stated),0.178%
15,CC(C)C[C@H](NC(=O)[C@@H](O)[C@H](N)Cc1ccccc1)C(=O)O,5.96%
16,N#CC[C@H](C1CCCC1)n1cc(-c2ncnc3[nH]ccc23)cn1,18.5%
17,Cc1ccc2c(c1)C(=O)[C@@]1(O)CCN(c3ccccc3)C1=N2,36.1%
18,N#Cc1ccc(C(c2ccc(C#N)cc2)n2cncn2)cc1,95.8%
19,COc1nc(-c2ccc3c(c2)OCO3)n(-c2ccc(NC(=O)CSc3ccccc3)cc2)n1,94.2%
20,CCC(=O)N[C@H]1CC[C@H](C(=O)N(C)c2ccc(-c3nc4ccccc4o3)cc2)C1,35.8%
21,Nc1nccc(-c2ccc3noc(-c4ccc(Cl)cc4)c3c2)n1,81.1%
22,CN(C)c1ccc(Nc2nc(N)n(C(=O)c3c(F)cccc3F)n2)cc1,7.62%
23,C[C@@H]1CN(Cc2ccc(F)cc2)[C@@H](C)CN1C(=O)c1cc2c(C(=O)C(=O)N(C)C)cn(C)c2cc1Cl,52.3%
24,CCOC(=O)C1=C[C@@]2(CC)CCCN3CCc4c(n1c1ccccc41)[C@H]32,25.8% [at 18.4 µM]

# Test: qHTS profiling of the MIPE4 collection as inhibitors of Plasmodium falciparum (3D7) proliferation (AID 743344);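 further: scaled between DMSO vehicle wells and 0.29 µM artemisinin as full inhibition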
# Conditions: P. falciparum 3D7 in erythrocytes, SYBR Green DNA fluorescence, 72 h; at 28.5 µM (top of the series) unless noted
# Summary of the method: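 Parasite DNA was quantified by SYBR Green I fluorescence (ex 485, em 535 nm) after overnight lysis in saponin/Triton buffer at room temperature. Cultures at 0.3% parasitemia and 2.5% hematocrit were first exposed to compound for 72 h at 37 C; signals were normalised to artemisinin (0.29 uM) and vehicle wells.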
row,SMILES,"parasite growth, % of DMSO control [%]"
1,O=C(O)COCCN1CCN(C(c2ccccc2)c2ccc(Cl)cc2)CC1 (configuration not stated),82.3
2,Cc1ccc(NC(=O)c2cccc(C(C)(C)C#N)c2)cc1Nc1ccc2ncn(C)c(=O)c2c1,17.3
3,O=c1ncn2nc(Sc3ccc(F)cc3F)ccc2c1-c1c(Cl)cccc1Cl,17.6
4,Cn1cc(-c2ccc3nnc(C(F)(F)c4ccc5ncccc5c4)n3n2)cn1,24.5
5,COCC(=O)NCC=Cc1ccc2ncnc(Nc3ccc(Oc4ccc(C)nc4)c(C)c3)c2c1,15.6
6,O=C(O)[C@@H](c1ccc(OCc2ccc3ccccc3n2)cc1)C1CCCC1,90.1
7,CCCCNc1cc(C(=O)O)cc(S(N)(=O)=O)c1Oc1ccccc1,87.9
8,CCc1ccc(CCOc2ccc(CC3SC(=O)NC3=O)cc2)nc1 (configuration not stated),89.3
9,COc1ccc2nc(S(=O)Cc3ncc(C)c(OC)c3C)[nH]c2c1 (configuration not stated),61.2
10,Oc1ccc(C2CNCCc3c2cc(O)c(O)c3Cl)cc1 (configuration not stated),6.63
11,CCC(C)N(C)C(=O)c1cc2ccccc2c(-c2ccccc2Cl)n1 (configuration not stated),39
12,Cc1[nH]c(=O)c(C#N)cc1-c1ccc2nccn2c1,50.3
13,O=C(Nc1ccc(F)c(C(F)(F)F)c1)Nc1nnc(-c2ccncc2)s1,19.3
14,COc1ccc2c3n(c(=NC(=O)c4cccnc4)nc2c1OC)CCN3,5.7
15,O=C(Nc1cccnc1)N1CCC(Cc2cccc(Oc3ccc(C(F)(F)F)cn3)c2)CC1,14.7
16,CCN(CC)CCCC(C)Nc1ccnc2cc(Cl)ccc12 (configuration not stated),19.3
17,CC(C)C[C@H](NC(=O)[C@@H](O)[C@H](N)Cc1ccccc1)C(=O)O,7.87
18,N#CC[C@H](C1CCCC1)n1cc(-c2ncnc3[nH]ccc23)cn1,21.5
19,CCOC(=O)N1CCC(=C2c3ccc(Cl)cc3CCc3cccnc32)CC1,14.5
20,N#Cc1ccc(C(c2ccc(C#N)cc2)n2cncn2)cc1,89.2
21,COc1nc(-c2ccc3c(c2)OCO3)n(-c2ccc(NC(=O)CSc3ccccc3)cc2)n1,51.6
22,CCC(=O)N[C@H]1CC[C@H](C(=O)N(C)c2ccc(-c3nc4ccccc4o3)cc2)C1,28.4
23,Nc1nccc(-c2ccc3noc(-c4ccc(Cl)cc4)c3c2)n1,85.1
24,Nc1ccc(S(=O)(=O)Nc2ccnn2-c2ccccc2)cc1,93.3
25,CN(C)c1ccc(Nc2nc(N)n(C(=O)c3c(F)cccc3F)n2)cc1,10.5
26,C[C@@H]1CN(Cc2ccc(F)cc2)[C@@H](C)CN1C(=O)c1cc2c(C(=O)C(=O)N(C)C)cn(C)c2cc1Cl,49.5
27,NCCc1ccc(O)c(O)c1,74.8
